High-throughput results (PubChem)
PfHsp90 yeast 2: growth inhibition of PfHsp90-expressing yeast, primary screen, antimalarial PfHsp90 inhibitor project, S. cerevisiae, BacTiter-Glo luminescence, single point, set 2. AID 504621, 2011. BacTiter-Glo ATP, 48 h; yeast lacking PDR1 and PDR3 efflux regulators. actives 0.32% (n = 310,000). inhibition, % at 9.4 µM;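 active means every replicate shows inhibition above about 80%, whatever the replicate mean, limit read from the data; inconclusive means mean inhibition reaches the set limit but some replicate falls short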;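 further: 0% = DMSO neutral controls and 100% = 20 µM radicicol positive controls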
esBAF inh: Bmi1 luciferase reporter increase in mESCs, primary screen, esBAF inhibitor project, mouse ES cells, Bmi1 luciferase knock-in, single point; actives 2% (n = 350,000); 24 h; 100% = twice the neutral-well signal; reporter increase, % at 12.5 µM; AID 602393, 2012; in the data active means activation above about 40%; inconclusive means no clear call, values can overlap the other calls;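 further: 0% = median of the plate's neutral control wells and 100% = double that signal; a rise in the Bmi1 reporter signal indicates esBAF inhibition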
N-glyco inh: increase of ERlucT glycosylation luciferase signal, primary screen, N-linked glycosylation inhibitor project, D54 ERlucT cells, luminescence, set 2; reporter increase, % at 12.5 µM; D54 ERlucT glycosylation luciferase reporter, 24 h; percent of 100 nM tunicamycin response; actives 0.23% (n = 360,000); AID 588692, 2011;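 active means mean luciferase reporter signal, scaled so untreated is 0 and the glycosylation-blocking control 100, at or above a set limit in every replicate; inconclusive means mean reaches the limit but not every replicate does; inactive means mean below the limit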;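 further: luciferase carries N-glycosylation sites so blocking glycosylation raises the light; 0% = median of neutral control wells and 100% = median of 100 nM tunicamycin wells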
Wnt act: Wnt/beta-catenin pathway activators, primary screen, cell-based, plate reader, single point; Wnt/beta-catenin reporter cell assay, activator; activation, % at 9.35 µM; actives 1.2% (n = 300,000); AID 743398, 2014; in the data active means activation above about 30%, passing the limit was not always enough; inconclusive means no clear call, values can overlap the other calls;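 further: 0% = neutral control wells and 100% = positive control wells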
MITF act: activators of MITF-driven TRPM1 promoter reporter, primary screen, cell-based, SK-MEL-5, luciferase, single point; SK-MEL-5 TRPM1-promoter luciferase, 24 h; % of positive control, neutral wells = 0; actives 0.75% (n = 300,000); activation, % at 12.5 µM;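 active means mean activation of at least 80% with every replicate also reaching 80%; inconclusive means mean reaches 80% but some replicate falls short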;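 further: 0% = neutral control wells and 100% = parthenolide positive control wells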
Vif imaging: HIV Vif self-association inhibitors, primary screen, imaging, HEK293T, single point. HEK293T cells, Vif self-association by quenched fluorescence, 24 h. inhibition, % at 7.49 µM. actives 0.35% (n = 340,000); in the data active means inhibition above about 50%, passing the limit was not always enough; inconclusive means no clear call, values can overlap the other calls; inactive means below about 31%
* hit, by the source's call; ? = inconclusive; nt = not tested or not shown. Rows were chosen to be rich in hits. Some 3% of all compounds tested hit in one or more screens of this group.

SMILES	PfHsp90 yeast 2	esBAF inh	N-glyco inh	Wnt act	MITF act	Vif imaging
C[C@H]1CN([C@@H](C)CO)C(=O)c2cc(-c3cccc(C#N)c3)cnc2O[C@@H]1CN(C)C(=O)C1CCOCC1	nt	-14.0	nt	nt	nt	nt
Cc1ccc2cc3cc(C(=O)N4CCCCC4C)oc3nc2c1 (stereo unspecified)	20.4	50.1*	-5.5	nt	74.2	0.1
O=C(/C=C/c1ccccc1Cl)c1cccnc1	70.8	-5.2	11.5	0.2	4.2	-15.4
Cc1cccc(-c2nnc(-c3cccc4ccccc34)o2)c1	nt	39.0	-4.4	50.6*	12.8	-3.5
CN1CCN(c2ccc(NC(=O)c3ccc(Br)o3)cc2)CC1	6.9	5.4	-8.2	16.8	34.0	-6.5
O=C(NCCN1CCN(C(=O)c2cccs2)CC1)c1cccs1	-3.5	-9.9	-0.2	-0.2	-7.2	-6.6
O=C(NCCc1ccccc1)c1n[nH]c2ccccc12	-30.6	24.3	-2.3	51.9*	62.8	-7.3
COc1ccc(Br)cc1/C=N/NC(=O)CNC(=O)c1cccnc1	5.8	-5.2	2.2	2.6	nt	-0.9
COc1ccc(C(=O)Nc2ccc(Nc3ccccc3)cc2)cc1[N+](=O)[O-]	18.0	5.6	8.3	-0.2	nt	-7.0
O=C(NCCC1=CCCCC1)C1CCC(CNS(=O)(=O)c2ccccc2)CC1 (stereo unspecified)	21.8	nt	-4.2	-8.4	0.0	1.9
COc1cc(NC(=O)C(C)C)ccc1NC(=O)c1cc2ccccc2o1	6.3	60.0*	-3.5	12.5	83.9*	-4.6
COc1ccc(/C=C/c2nnc(NC(C)=O)s2)cc1	12.5	-12.6	-9.2	36.8*	nt	0.4
Cc1cc(C(=O)Nc2nc3ccc(S(C)(=O)=O)cc3s2)c(C)o1	29.4	53.1*	-4.0	13.1	58.4	15.2
CC(=O)Nc1ccc2oc(-c3ccccc3Br)nc2c1	-27.2	nt	-12.1	nt	3.9	10.2
CCn1cnc2cc(NCc3nc4ccccc4n3C)ccc21	-7.2	16.6	-7.0	0.0	28.2	-7.1
O=C(NCCS(=O)(=O)NCCc1ccccc1)c1ccc2c(c1)OCO2	nt	nt	-7.4	-1.1	107.8*	4.1
C[C@@H]1CN([C@@H](C)CO)C(=O)c2cccc(NC(=O)Nc3ccc4c(c3)OCO4)c2O[C@H]1CN(C)S(=O)(=O)c1cccs1	nt	16.7	nt	nt	nt	nt
COc1ccc(-c2ccc3c(c2)[C@H]2[C@H](CCN2S(=O)(=O)C2=NC(C)C=N2)[C@@H](CO)N3C)cc1 (stereo partly specified)	nt	-6.2	nt	nt	nt	nt
COc1ccc(S(=O)(=O)N2CCC(C(=O)NCCC(=O)Nc3cccc(OC)c3)CC2)cc1	19.9	-7.4	-1.2	-2.0	-4.6	-6.5
C=C1CCC2C(C)(C)[C@@H](O)CC[C@@]2(C)[C@@H]1COc1ccc2ccc(=O)oc2c1 (stereo partly specified)	-0.1	-3.8	-4.2	-1.0	-3.2	-3.4
COc1cccc(CN(C(=O)c2cc3ccccc3oc2=O)C2CC2)c1	-65.7	56.7*	-2.1	?	nt	-9.9
CCOc1ccc(C(=O)/C=C/c2cc(OC)c(OC)c(OC)c2)cc1	-18.9	-5.7	13.4	-7.2	-9.7	-1.9
O=c1[nH]c(=O)c2ccccc2o1	nt	nt	nt	-0.3	nt	nt
C#CCOC(=O)CCCC(=O)Nc1ccccc1OC	-8.7	0.5	1.9	50.1*	0.6	-7.5
Cc1cc(OCc2ccc(C(=O)NN=C3CCCC3)cc2)ccc1Cl	14.8	nt	-0.7	46.4*	27.0	2.3
SMILES	PfHsp90 yeast 2	esBAF inh	N-glyco inh	Wnt act	MITF act	Vif imaging
[O-][n+]1cccc2c(Br)cc(Br)c(O)c21	106.5*	-3.3	3.8	1.5	-18.9	-3.6
CN(C)C=Nc1nonc1-c1ccccc1	13.5	nt	-0.8	-0.3	nt	-5.1
O=C(CSc1ccccc1)N1CCN(S(=O)(=O)c2cccs2)CC1	21.1	nt	-2.1	1.1	9.5	nt
O=C(NC1=NCCS1)c1ccc(N2CCCC2=O)cc1	-11.1	nt	0.8	4.5	9.5	-1.8
Cc1nn(-c2nc3ccccc3[nH]2)c(=O)c2ccccc12	90.3*	-86.5	-18.9	-7.4	-95.8	-0.7
O=C1C=C(c2ccc(-c3ccccc3)c(F)c2)C[C@@H](c2ccc(F)cc2)C1	-2.5	6.1	-2.6	-0.8	24.5	-9.2
NC(=O)c1ccsc1NC(=O)COC(=O)c1c(F)cccc1Cl	0.9	112.4*	-2.6	21.5	66.8	2.2
Cc1nn(-c2ccccc2)c(C)c1C(=O)OCC(=O)NC12CC3CC(CC(C3)C1)C2	-3.2	50.1*	-3.2	0.0	18.7	-3.1
CC1CCCC(C)N1/N=C/c1ccccc1C(=O)O (stereo unspecified)	12.4	nt	2.7	-0.8	-8.2	0.7
COc1ccc(NC(=O)c2cc(Br)c(Br)s2)cn1	-26.4	34.8	-1.3	21.9	41.0	-6.8
CCN(CC)C(=O)c1ccc(Cc2cn(C)c3ccccc23)nc1	nt	6.1	0.6	-2.1	nt	-12.6
CCC1(c2ccc(Cl)cc2)NC(=S)N(c2ccccc2)N1 (stereo unspecified)	15.0	10.9	-1.5	-1.7	4.2	-10.0
CN1C(=O)c2cc(NC(=O)c3ccc(F)cc3)ccc2OC[C@H]2O[C@@H](CC(=O)O)CC[C@@H]21	nt	-3.3	nt	nt	nt	nt
Cc1ccccc1Nc1nc(N)nc(CSc2nnc(C)n2C)n1	10.6	nt	-0.1	-0.6	-4.5	-8.3
O=C(NC(Cc1nn[nH]n1)C(=O)OCc1ccccc1)OCc1ccccc1 (stereo unspecified)	nt	-2.7	-0.5	2.0	nt	nt
COc1ccc(CNC(=O)c2noc3c2CCCCC3)cc1	nt	30.2	2.6	3.4	10.5	16.9
Cc1ccc(NC(=O)CCC(=O)NNC(=O)NC2CCCCC2)c(C)c1	-8.4	-7.0	1.1	-0.3	-8.3	78.6*
Cc1c(C(=O)Nc2nccs2)oc2ccccc12	nt	69.9*	-2.9	79.6*	nt	nt
CCC(=O)Nc1ccc2c(c1)OC[C@@H](C)N(Cc1ccc(-c3ccccn3)cc1)C[C@@H](C)[C@H](OC)CN(C)C2=O	nt	-0.7	nt	nt	nt	nt
CCc1ccc(OCC(=O)O/N=C(\N)c2ccncc2)c(Br)c1	3.6	95.5*	-3.4	31.4*	103.4*	-0.6
Cc1ccc(N2C(=O)C3C4C=CC(CNC(=S)N5CCN(c6cccc(C)c6)C(C)C5)(O4)C3C2=O)cc1 (stereo unspecified)	104.9*	-4.7	7.7	-3.7	-43.6	-3.5
COc1ccc2c(c1)OC[C@H]1[C@@H]2N2C(=O)[C@@H](C)NC(=O)[C@@]2(C)[C@H]1c1ccccc1	-6.1	-1.2	-0.3	-2.6	-3.5	-1.6
COc1ccc(N2CCN(C(=O)c3ccc(Cn4nc(C)c([N+](=O)[O-])c4C)o3)CC2)cc1	7.3	-5.7	-6.7	-2.5	-4.4	3.1
COc1ccccc1NC(=O)CCCC(=O)OCC(=O)c1ccc(F)cc1	11.2	nt	1.1	3.8	2.7	-5.7
CC(=O)NCCN=C(C)c1sc2ccccc2c1O	23.8	41.0*	-0.5	nt	22.2	-5.9
CC(=O)c1ccc(OCc2cc(C(=O)NC3CCCCC3)no2)cc1	-2.2	nt	-0.1	31.8*	102.6*	-3.1
